# Experimental data published in PubChem BioAssay (NCATS).
# Inconclusive results are not listed. A call without a number means that no potency is given here. Calls of active or inactive are those of the source. The call rests on the fitted dose curve; in most records, active means well fitted cell-killing curve with a large enough effect; inconclusive means small, poorly fitted or top-dose-only effect, or effect the other way; inactive means no such curve, though single readings can be large or run the other way.
# Assay: Quantitative High-Throughput drug screen in 47 multiple myeloma cell lines against the NCATS MIPE library collection: JIM1_ECACC cell viability assay (AID 1918964)
# Conditions: JIM1 myeloma viability, CellTiter-Glo ATP luminescence, 48 h; series mostly up to 45.8 µM
# Outline: (§1)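 Myeloma cells (500 per well) were exposed to MIPE 4.0 compounds by pin transfer and incubated 48 hours at 37C, 5% CO2. Viability was read as ATP by CellTiter-Glo luminescence, normalised to DMSO (100%) and media-only (0%) wells.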
row,SMILES,Potency
1,CCN(CC)CCn1c(=O)c(Cc2ccc(OC)cc2)nc2ccccc21,inactive
2,CNC1CCCN(c2c(F)cc3c(=O)c(C(=O)O)cn(C4CC4)c3c2OC)C1 (stereo not drawn),inactive
3,CNS(=O)(=O)Cc1ccc2[nH]cc(CCN(C)C)c2c1,inactive
4,NC(=O)c1cccnc1,inactive
5,N[C@@H](Cc1ccc(O)c(O)c1)C(=O)O,inactive
6,NS(=O)(=O)c1cc2c(cc1Cl)NC(C(Cl)Cl)NS2(=O)=O (stereo not drawn),inactive
7,CC[C@H](NC(C)C)[C@H](O)c1ccc(O)c2[nH]c(=O)ccc12,inactive
8,CC(C)C1CCC(C(=O)N[C@H](Cc2ccccc2)C(=O)O)CC1 (stereo partly drawn),inactive
9,NC(=O)N1c2ccccc2CC(=O)c2ccccc21,inactive

# Assay: Quantitative High-Throughput drug screen in 47 multiple myeloma cell lines against the NCATS MIPE library collection: INA6_PLB cell viability assay (AID 1918965; further: nearly all actives have a fitted effect of over 55% in size; further: potency means the concentration at half of the fitted maximal effect)
# Conditions: INA6 myeloma viability, CellTiter-Glo ATP luminescence, 48 h; series mostly up to 45.8 µM
# Outline: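 CellTiter-Glo ATP luminescence gave viability after 48 h compound treatment at 37C of 500 multiple myeloma cells per well. Normalisation used DMSO-only wells as 100% and media-only wells as 0% viability; primary qHTS of approved and investigational drugs.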
row,SMILES,Potency
1,COC(=O)Nc1nc2ccc(C(=O)c3ccccc3)cc2[nH]1,1.18 µM (active)
2,COc1cc2c(Nc3ccc(Br)cc3F)ncnc2cc1OCC1CCN(C)CC1,9.35 µM (active)
3,CC(C(=O)O)c1ccc2c(c1)CC(=O)c1ccccc1S2 (stereo not drawn),inactive
4,CCOC(=O)c1ccc(C#Cc2ccc3c(c2)C(C)(C)CCS3)nc1,inactive
5,NC(N)=NC(N)=NCCc1ccccc1,20.9 µM (active)
6,CN1CCCC(n2nc(Cc3ccc(Cl)cc3)c3ccccc3c2=O)CC1 (stereo not drawn),1.32 µM (active)
7,Cc1nnc(NS(=O)(=O)c2ccc(N)cc2)s1,9.35 µM (active)
8,CNS(=O)(=O)CCc1ccc2[nH]cc(C3CCN(C)CC3)c2c1,2.09 µM (active)
9,Cc1cccc(N(C)C(=S)Oc2ccc3ccccc3c2)c1,inactive
10,CS(=O)(=O)c1ccc([C@@H](O)[C@@H](CO)NC(=O)C(Cl)Cl)cc1,11.8 µM (active)
11,CNC(=O)c1cc(Oc2ccc(NC(=O)Nc3ccc(Cl)c(C(F)(F)F)c3)cc2)ccn1,13.2 µM (active)
12,Nc1ccc(S(=O)(=O)Nc2ccccn2)cc1,inactive
13,CC(C)(C#N)c1cc(Cn2cncn2)cc(C(C)(C)C#N)c1,inactive
14,CCCOc1ccc(C(=O)OCCN(CC)CC)cc1N,inactive
15,CN1CCN(c2c(F)cc3c(=O)c(C(=O)O)cn4c3c2OCN4C)CC1,inactive
16,Cc1ncc([N+](=O)[O-])n1CCO,inactive
17,NC(=O)c1cccc(N)c1,inactive
18,COc1cc(NS(=O)(=O)c2ccc(N)cc2)nc(OC)n1,inactive
19,CCCCCCNC(=O)n1cc(F)c(=O)[nH]c1=O,11.8 µM (active)
20,Cc1nnc(C(=O)NC(C)(C)c2nc(C(=O)NCc3ccc(F)cc3)c(O)c(=O)n2C)o1,inactive
21,Cc1noc(NS(=O)(=O)c2ccc(N)cc2)c1C,inactive
22,CC(=O)CC(c1ccccc1)c1c(O)c2ccccc2oc1=O (stereo not drawn),inactive
23,O=c1oc2c(O)c(O)cc3c(=O)oc4c(O)c(O)cc1c4c23,inactive
24,COc1cccc(N(C)C(=S)Oc2ccc3c(c2)CCCC3)n1,16.6 µM (active)
25,OC(Cn1cncn1)(Cn1cncn1)c1ccc(F)cc1F,inactive
26,COc1ccc(-c2ccc3cc(C(=O)O)ccc3c2)cc1C12CC3CC(CC(C3)C1)C2,inactive
27,C[C@]12C=CC(=O)C=C1CC[C@@H]1[C@@H]2C(=O)C[C@@]2(C)[C@H]1CC[C@]2(O)C(=O)CO,inactive

# Assay: Quantitative High-Throughput drug screen in 47 multiple myeloma cell lines against the NCATS MIPE library collection: JJN3_DSMZ cell viability assay (AID 1918966; further: nearly all actives have a fitted effect of over 50% in size; further: potency means the concentration at half of the fitted maximal effect)
# Conditions: JJN3 myeloma cells viability, CellTiter-Glo ATP, 48 h; series mostly up to 45.8 µM
# Outline: as §1
row,SMILES,Potency
1,COC(=O)Nc1nc2ccc(C(=O)c3ccccc3)cc2[nH]1,2.64 µM (active)
2,COc1cc2c(Nc3ccc(Br)cc3F)ncnc2cc1OCC1CCN(C)CC1,18.7 µM (active)
3,CN1CCCC(n2nc(Cc3ccc(Cl)cc3)c3ccccc3c2=O)CC1 (stereo not drawn),2.96 µM (active)
4,CNS(=O)(=O)CCc1ccc2[nH]cc(C3CCN(C)CC3)c2c1,0.0418 µM (active)
5,Cc1cccc(N(C)C(=S)Oc2ccc3ccccc3c2)c1,inactive
6,CNC(=O)c1cc(Oc2ccc(NC(=O)Nc3ccc(Cl)c(C(F)(F)F)c3)cc2)ccn1,23.5 µM (active)
7,CC(C)(C#N)c1cc(Cn2cncn2)cc(C(C)(C)C#N)c1,2.35 µM (active)
8,CCCOc1ccc(C(=O)OCCN(CC)CC)cc1N,inactive
9,CN1CCN(c2c(F)cc3c(=O)c(C(=O)O)cn4c3c2OCN4C)CC1,inactive
10,Cc1ncc([N+](=O)[O-])n1CCO,inactive
11,COc1cc(NS(=O)(=O)c2ccc(N)cc2)nc(OC)n1,inactive
12,CCCCCCNC(=O)n1cc(F)c(=O)[nH]c1=O,23.5 µM (active)

# Assay: Quantitative High-Throughput drug screen in 47 multiple myeloma cell lines against the NCATS MIPE library collection: H1112_PLB cell viability assay (AID 1918967; further: nearly all actives have a fitted effect of over 30% in size; further: potency means the concentration at half of the fitted maximal effect)
# Conditions: H1112 myeloma cells viability, ATP luminescence, 48 h; series mostly up to 45.8 µM
# Outline: as §1
row,SMILES,Potency
1,CCN(CC)CCn1c(=O)c(Cc2ccc(OC)cc2)nc2ccccc21,inactive
2,CCOC(=O)c1ccc(C#Cc2ccc3c(c2)C(C)(C)CCS3)nc1,20.9 µM (active)
3,CNS(=O)(=O)Cc1ccc2[nH]cc(CCN(C)C)c2c1,inactive
4,NC(=O)c1cccnc1,inactive
5,Cc1cccc(N(C)C(=S)Oc2ccc3ccccc3c2)c1,inactive
6,CS(=O)(=O)c1ccc([C@@H](O)[C@@H](CO)NC(=O)C(Cl)Cl)cc1,inactive
7,CNC(=O)c1cc(Oc2ccc(NC(=O)Nc3ccc(Cl)c(C(F)(F)F)c3)cc2)ccn1,9.35 µM (active)
8,Nc1ccc(S(=O)(=O)Nc2ccccn2)cc1,inactive
9,CC(C)(C#N)c1cc(Cn2cncn2)cc(C(C)(C)C#N)c1,inactive
10,NS(=O)(=O)c1cc2c(cc1Cl)NC(C(Cl)Cl)NS2(=O)=O (stereo not drawn),inactive
11,CCCOc1ccc(C(=O)OCCN(CC)CC)cc1N,inactive
12,CC[C@H](NC(C)C)[C@H](O)c1ccc(O)c2[nH]c(=O)ccc12,inactive
13,NC(=O)c1cccc(N)c1,inactive
14,CC(C)C1CCC(C(=O)N[C@H](Cc2ccccc2)C(=O)O)CC1 (stereo partly drawn),inactive
15,CCCCCCNC(=O)n1cc(F)c(=O)[nH]c1=O,5.26 µM (active)
16,Cc1nnc(C(=O)NC(C)(C)c2nc(C(=O)NCc3ccc(F)cc3)c(O)c(=O)n2C)o1,inactive
17,O=c1oc2c(O)c(O)cc3c(=O)oc4c(O)c(O)cc1c4c23,inactive
18,COc1cccc(N(C)C(=S)Oc2ccc3c(c2)CCCC3)n1,inactive
19,COc1ccc(-c2ccc3cc(C(=O)O)ccc3c2)cc1C12CC3CC(CC(C3)C1)C2,inactive
20,NC(=O)N1c2ccccc2CC(=O)c2ccccc21,inactive
